Measurements reported in PubChem BioAssay AID1159580 (chemical genetic matrix, 2015).
Where “and” joins values, the source holds several entries; their conditions need not be identical. Identical values can stand only once. Hit rate of the full screen: of about 5,500 compounds, about 2,000 (36%) were called active. Another 18% or so got no clear call; they are omitted. Rule as the data show it: active = normalized growth mostly below about 0.91 (no sharp cut-off); inconclusive = no clear call, values can overlap the other calls; inactive = mostly above about 0.92. The list shows a part of the results.

Assay: chemical genetic growth profiling, strain panel (AID 1159580);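 also: tested at 20 µM; growth read once vehicle control cultures reached saturation at 30 °C; 1 = growth at the plate median or of vehicle wells; lower values mean less growth of the strain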
Settings: S. cerevisiae deletion strains, growth OD

Measured: normalized growth

Oc1cccc(O)c1
inactive: locus YAL013W, strain DEP1, hits give low values 1.01 | locus YAL021C, strain ccr4, hits give low values 0.951 | locus YAL026C, strain drs2, hits give low values 0.966 | locus YAL030W, strain snc1, hits give low values 0.981 | locus YBL061C, strain skt5, hits give low values 0.981 | locus YBR009C, strain hhf1, hits give low values 0.981 | locus YBR021W, strain FUR4, hits give low values 1.02 | locus YBR023C, strain chs3, hits give low values 0.975 | locus YBR171W, strain sec66, hits give low values 0.983 | locus YBR229C, strain ROT2, hits give low values 1.01 | locus YBR231C, strain swc5, hits give low values 0.99 | locus YBR279W, strain paf1, hits give low values 1 | locus YCL011C, strain gbp2, hits give low values 0.938 | locus YCL016C, strain dcc1, hits give low values 0.956 | locus YCL029C, strain bik1, hits give low values 0.987 | locus YCL061C, strain MRC1, hits give low values 0.95 | locus YCL069W, strain vba3, hits give low values 0.978 | locus YCR088W, strain abp1, hits give low values 0.981 | locus YDL005C, strain med2, hits give low values 0.977 | locus YDL035C, strain GPR1, hits give low values 1.01 | locus YDL040C, strain nat1, hits give low values 0.99 | locus YDL074C, strain BRE1, hits give low values 1.01 | locus YDL101C, strain DUN1, hits give low values 1 | locus YDL134C, strain PPH21, hits give low values 0.999 | locus YDL185W, strain tfp1, hits give low values 0.974 | locus YDL192W, strain arf1, hits give low values 0.987 | locus YDR001C, strain nth1, hits give low values 0.957 | locus YDR069C, strain doa4, hits give low values 0.976 | locus YDR101C, strain arx1, hits give low values 0.981 | locus YDR137W, strain rgp1, hits give low values 0.942 | locus YDR150W, strain NUM1, hits give low values 1.01 | locus YDR159W, strain sac3, hits give low values 0.953 | locus YDR162C, strain NBP2, hits give low values 1 | locus YDR195W, strain ref2 0.993 | locus YDR297W, strain sur2, hits give low values 0.989 | locus YDR318W, strain mcm21, hits give low values 0.985 | locus YDR334W, strain swr1, hits give low values 0.969 | locus YDR335W, strain msn5, hits give low values 0.983 | locus YDR388W, hits give low values 0.986 | locus YDR392W, strain spt3, hits give low values 0.872 | locus YDR502C, strain sam2, hits give low values 0.984 | locus YEL003W, strain gim4, hits give low values 0.985 | locus YEL037C, strain rad23, hits give low values 0.977 | locus YEL061C, strain CIN8 (second series), hits give low values 0.972 | locus YEL061C, strain CIN8, hits give low values 1 | locus YER015W, strain faa2, hits give low values 0.981 | locus YER016W, strain bim1, hits give low values 0.982 | locus YER110C, hits give low values 0.984 | locus YER111C, strain swi4, hits give low values 0.981 | locus YER155C, strain BEM2 (second series), hits give low values 0.973 | locus YER155C, strain BEM2, hits give low values 1 | locus YER167W, strain BCK2, hits give low values 1.01 | locus YFR010W, strain ubp6, hits give low values 0.966 | locus YGL078C, strain dbp3, hits give low values 0.987 | locus YGL086W, strain mad1, hits give low values 0.994 | locus YGL167C, strain pmr1, hits give low values 0.984 | locus YGL173C, strain kem1, hits give low values 0.996 | locus YGL227W, strain vid30, hits give low values 0.981 | locus YGL240W, strain doc1, hits give low values 1.01 | locus YGL248W, strain PDE1, hits give low values 1.01 | locus YGL253W, strain hxk2, hits give low values 0.962 | locus YGR135W, strain pre9, hits give low values 0.986 | locus YGR252W, strain gcn5, hits give low values 0.974 | locus YHR013C, strain ard1, hits give low values 0.947 | locus YHR027C, strain rpn1, hits give low values 0.985 | locus YHR030C, strain SLT2, hits give low values 1.01 and 1.03 | locus YHR079C, strain IRE1 (second series), hits give low values 0.987 | locus YHR079C, strain IRE1, hits give low values 1.05 | locus YHR094C, strain hxt1, hits give low values 0.993 | locus YHR129C, strain ARP1, hits give low values 1.02 | locus YHR142W, strain chs7, hits give low values 0.954 | locus YHR200W, strain rpn10, hits give low values 0.987 | locus YIL066C, strain RNR3, hits give low values 0.999 | locus YIL073C, strain SPO22, hits give low values 0.993 | locus YIL125W, strain kgd1, hits give low values 0.986 | locus YIR030C, strain dcg1, hits give low values 0.991 | locus YJL092W, strain hpr5, hits give low values 0.963 | locus YJL095W, strain BCK1 (second series), hits give low values 0.987 | locus YJL095W, strain BCK1, hits give low values 1.02 and 0.997 | locus YJL115W, strain asf1, hits give low values 0.978 | locus YJL129C, strain trk1, hits give low values 0.974 | locus YJL134W, strain LCB3, hits give low values 1.01 | locus YJL154C, strain vps35, hits give low values 0.977 | locus YJL164C, strain tpk1, hits give low values 0.947 | locus YJL166W, strain qcr8, hits give low values 1 | locus YJL168C, strain set2, hits give low values 0.988 | locus YJL187C, strain SWE1 (second series), hits give low values 1.01 | locus YJL187C, strain SWE1, hits give low values 0.989 | locus YJR043C, strain POL32, hits give low values 1.01
